# Source: the supplement of paper PMC10646978
# ± gives the standard deviation.
# What was measured:
# Conditions in all cases: modulator concentration 10 µM
# [1] = system: RAW-Dual (murine macrophage reporter line); test: NF-kB reporter (SEAP) activity fold change vs agonist alone; higher = enhanced NF-kB activity
# In short: (§1)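 RAW-Dual murine macrophage reporter cells were seeded at 50 000 per well in 384-well plates and pre-incubated 1 hour at 37 °C with compound pin-transferred to 10 μM final. After 1 hour, a PRR agonist was added and cells incubated overnight. Supernatant NF-κB (SEAP, QUANTI-Blue, 620 nm absorbance) and IRF (Lucia luciferase, QUANTI-Luc, luminescence) signals were divided by the mean agonist-only control on the same plate to give fold change. Two replicate plates were averaged, with errors by propagation.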
# [2] = system: RAW-Dual (murine macrophage reporter line); test: IRF reporter (Lucia luciferase) activity fold change vs agonist alone; higher = enhanced IRF activity
# In short: as §1
# [3] = system: RAW-Dual (murine macrophage reporter line); test: viability score (confluency relative to resting cells, overnight) (fraction); higher = more viable, active = viable (0.7 or more)
# In short: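 RAW-Dual macrophages in 384-well plates were incubated overnight with compound, final concentration 10 μM. Confluency images from IncuCyte were processed in IncuCyte software into two masks covering all imaged wells. The viability score is each well's confluency relative to resting cells, and a compound met the cutoff when both masks exceeded 70% of resting cells.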
# [4] = agonist: CpG ODN 1826 0.5 ug/mL
Structure (SMILES),"NF-kB reporter [1, 4]",NF-kB reporter ([1]; agonist: LPS 0.1 ug/mL),NF-kB reporter ([1]; agonist: MPLA […]),IRF reporter ([2]; agonist: 3'3'-cGAMP 10 ug/mL),IRF reporter ([2]; agonist: LPS 0.1 ug/mL),IRF reporter ([2]; agonist: MPLA […]),viability score [3]
N#Cc1ccnc(N2C(=O)CC[C@H]2C(=O)N(c2cncc(F)c2)[C@H](C(=O)NC2CC(F)(F)C2)c2ccccc2Cl)c1,1.26 ± 0.3,1.04 ± 0.07,1.26 ± 0.08,1.09 ± 0.055,1.28 ± 0.2,1.17 ± 0.12,1 (active)
O=C(NCCN1CCOCC1)c1cc2nc(-c3ccccc3)cc(C(F)(F)F)n2n1,0.898 ± 0.078,1.06 ± 0.091,0.933 ± 0.061,0.607 ± 0.033,1.09 ± 0.098,1.01 ± 0.09,1 (active)
CC(C)c1ccc(N(CC(=O)NCCSCc2ccc(Cl)cc2)S(C)(=O)=O)cc1,0.597 ± 0.058,0.909 ± 0.076,0.918 ± 0.08,0.588 ± 0.04,1.14 ± 0.066,1.07 ± 0.13,1.01 (active)
CN(C)CC(c1ccc(O)cc1)C1(O)CCCCC1.O=C(O)CCC(=O)O (centres undefined),0.101 ± 0.0077,0.562 ± 0.045,0.531 ± 0.031,0.913 ± 0.075,1.29 ± 0.29,1.18 ± 0.36,0.633 (inactive)
O=C(NC1CCC(F)(F)CC1)c1cc(Br)cs1,1.13 ± 0.064,0.996 ± 0.075,0.984 ± 0.04,0.833 ± 0.051,1.04 ± 0.052,1.03 ± 0.15,0.999 (active)
O=C1CCc2cc(OCCCCc3nnnn3C3CCCCC3)ccc2N1,1.52 ± 0.27,1.24 ± 0.38,1.18 ± 0.2,1.01 ± 0.043,1.32 ± 0.2,1.32 ± 0.12,0.991 (active)
O=C(NC1CCCCCC1)c1ccc([N+](=O)[O-])cc1Cl,1.1 ± 0.084,0.94 ± 0.07,0.919 ± 0.1,0.804 ± 0.035,1.08 ± 0.14,1.08 ± 0.13,0.983 (active)
Cc1c(C)c2c(c(C)c1O)CCC(C)(C(=O)O)O2 (centres undefined) [Prestw-530],1.14 ± 0.13,1.03 ± 0.078,0.98 ± 0.03,0.986 ± 0.042,0.98 ± 0.054,1.03 ± 0.1,0.998 (active)
CCN1CCN(S(=O)(=O)c2ccc(Oc3ccccc3)cc2)CC1,1 ± 0.061,1.01 ± 0.11,1.09 ± 0.036,0.905 ± 0.043,1.09 ± 0.1,1.03 ± 0.21,0.996 (active)
Cc1cc(=O)n(-c2ccccc2)n1C,0.98 ± 0.18,1.02 ± 0.08,0.99 ± 0.095,1.02 ± 0.033,1.27 ± 0.18,1.22 ± 0.14,0.995 (active)
CCCOc1cccc(C(=O)Nc2scc(-c3ccccc3)c2C(=O)OC(C)C)c1,1.79 ± 0.35,1.24 ± 0.16,2.23 ± 0.46,0.635 ± 0.056,0.66 ± 0.22,0.65 ± 0.041,0.883 (active)
CC(=O)OC(OC(C)=O)c1ccc([N+](=O)[O-])s1,0.0633 ± 0.01,0.0636 ± 0.0089,0.156 ± 0.012,0.0166 ± 0.0041,0.0362 ± 0.0098,0.0457 ± 0.011,0.177 (inactive)
Cc1ccc(-c2cc(-c3ccccc3)nc(NN=Cc3ccc(F)cc3)n2)cc1,0.961 ± 0.17,1.23 ± 0.1,0.988 ± 0.13,1.02 ± 0.051,1.15 ± 0.11,1.48 ± 0.27,0.959 (active)
CC(=O)Nc1ccc(NC(=O)COc2ccc(Br)c(C)c2)cc1,0.902 ± 0.15,1.09 ± 0.097,0.95 ± 0.087,0.997 ± 0.026,1.27 ± 0.36,1.22 ± 0.17,1.01 (active)
Cc1ncn(CCNC(=O)Nc2ccc(OC(F)(F)F)cc2)c(=O)c1C,1.14 ± 0.077,1.08 ± 0.088,1.01 ± 0.061,0.901 ± 0.035,1.06 ± 0.05,1.11 ± 0.25,0.998 (active)
O=C(O)CCCNCP(=O)(O)CCc1ccccc1,0.97 ± 0.099,0.91 ± 0.093,0.881 ± 0.083,0.964 ± 0.048,0.989 ± 0.14,0.963 ± 0.19,1.03 (active)
CSc1nnc2c(n1)[nH]c1c(C)cccc12,1.01 ± 0.082,0.931 ± 0.096,0.904 ± 0.098,0.989 ± 0.066,1.31 ± 0.25,1.42 ± 0.33,1.02 (active)
C[C@@H](Oc1cc(-c2cnn(C3CCNCC3)c2)cnc1N)c1c(Cl)ccc(F)c1Cl,0.149 ± 0.026,0.423 ± 0.2,1.47 ± 0.12,0.0546 ± 0.0028,0.165 ± 0.074,0.128 ± 0.02,0.0221 (inactive)
NCC1OC(OC2C(CO)OC(OC3C(O)C(N)CC(N)C3OC3OC(CN)C(O)C(O)C3N)C2O)C(N)C(O)C1O.O=S(=O)(O)O (centres undefined),1.21 ± 0.096,1.01 ± 0.074,1.13 ± 0.12,0.993 ± 0.031,1.22 ± 0.12,1.29 ± 0.18,1.02 (active)
COc1cccc2cc(C(=O)NCc3nn(C4CCCC4)c(=O)c4ccccc34)oc12,0.976 ± 0.053,1.1 ± 0.086,0.846 ± 0.096,0.827 ± 0.062,1.2 ± 0.24,0.848 ± 0.39,1.02 (active)
Cc1ccc2sc(NC(=O)c3cccc(N4C(=O)CCC4=O)c3)nc2c1C,0.946 ± 0.097,0.877 ± 0.074,1.11 ± 0.12,0.939 ± 0.03,1.39 ± 0.19,1.57 ± 0.21,1.02 (active)
Nc1c2c(nc3ccccc13)CCCC2O (centres undefined) [Prestw-448],0.958 ± 0.059,0.88 ± 0.068,0.958 ± 0.026,1.01 ± 0.042,0.964 ± 0.05,0.906 ± 0.087,0.994 (active)
CCOc1ccc2c(c1)C(C)=CC(C)(C)N2 [Prestw-765],0.892 ± 0.098,1.07 ± 0.055,1.11 ± 0.029,0.812 ± 0.065,0.967 ± 0.052,0.997 ± 0.082,1 (active)
O=C(O)c1cc(O)c(O)c(O)c1,0.306 ± 0.013,0.876 ± 0.078,0.749 ± 0.062,0.594 ± 0.03,1.16 ± 0.2,0.97 ± 0.27,1.02 (active)
CC(C)N1CCN(c2ccc(OC[C@H]3CO[C@](Cn4cncn4)(c4ccc(Cl)cc4Cl)O3)cc2)CC1,1.04 ± 0.078,1.15 ± 0.077,1.08 ± 0.027,0.832 ± 0.048,1.05 ± 0.042,1.02 ± 0.11,0.997 (active)
CS(=O)(=O)NCc1cccc(Oc2ccc(F)cc2)c1,1.03 ± 0.066,0.955 ± 0.079,0.997 ± 0.029,1.1 ± 0.046,0.992 ± 0.061,1.03 ± 0.1,0.997 (active)
CC(C)CC(C(=O)Nc1cccc(O)c1)N1C(=O)c2ccccc2C1=O (centres undefined),0.947 ± 0.076,1.04 ± 0.099,1.16 ± 0.083,1.04 ± 0.04,1.64 ± 0.15,1.63 ± 0.14,0.913 (active)
